The nature of assay [1]: NCI Yeast Anticancer Drug Screen. Data for the rad50 strain (AID 155).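 Further: 0% = growth of vehicle-only cultures of the same strain.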 The following applies: S. cerevisiae rad50 strain growth inhibition; at 50.0 µM; stronger effect = higher value. In outline:
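Yeast carrying a defined DNA repair defect were exposed to test compounds, and growth was compared with vehicle-treated controls to give percent inhibition.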

A short description of assay [2]: NCI Yeast Anticancer Drug Screen. Data for the mec2-1 strain (AID 157). The following applies: S. cerevisiae mec2-1 strain, at 50.0 µM, stronger effect = higher value. The method, boiled down:
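Vehicle-treated cultures served as reference for growth inhibition of compound-exposed mec2-1 yeast.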

A short description of assay [3]: NCI Yeast Anticancer Drug Screen. Data for the sgs1 mgt1 strain (AID 161).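 Further: 0% = growth of cultures given vehicle only.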 The note with it: S. cerevisiae sgs1 mgt1 strain, at 50.0 µM, stronger effect = higher value. The method, boiled down: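 Mutant yeast exposed to compound; growth scored against vehicle-only wells.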
Assay [4] in a line: NCI Yeast Anticancer Drug Screen. Data for the cln2 rad14 strain (AID 165).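 Further: 0% = growth equal to vehicle treated cultures.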 The following applies: S. cerevisiae cln2 rad14 strain, at 50.0 µM, stronger effect = higher value. The method, boiled down: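 Each compound was tested on cln2 rad14 yeast. Inhibition of growth was calculated against vehicle-exposed controls.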
Assay [5] can be described thus: NCI Yeast Anticancer Drug Screen. Data for the bub3 strain (AID 167). The following applies: S. cerevisiae bub3 mutant strain, at 50.0 µM, stronger effect = higher value. In outline: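 Compounds were applied to a genetically altered yeast strain carrying a cell-cycle control defect. Growth inhibition was scored against vehicle-treated controls.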
Assay [6] is described as follows: NCI Yeast Anticancer Drug Screen. Data for the mlh1 rad18 strain (AID 175). The following applies: S. cerevisiae mlh1 rad18 strain growth inhibition; at 50.0 µM; stronger effect = higher value. In outline:
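Vehicle-treated cultures served as the reference for growth inhibition in a yeast strain carrying DNA damage repair alterations exposed to each compound.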

SMILES strings stand for the structures. About 79,000 compounds went through this panel and 15% of them were active in at least one assay; those are over-represented in the sample as a whole. Values without a mark were called inactive. The source made the active and inactive calls. No stated cut-off is given here; in the data, active means growth inhibition above about 70%; inactive means the rest.

Consider `COc1ccc2[nH]c(=O)ccc2c1`, for which the growth inhibition in assay [1] was 1.6%; in assay [2], 0.35%; in assay [3], -2.3%; in assay [4] it was -0.5%; in assay [5], 12.7%; in assay [6], -2.95%.

With `Cc1ccccc1N(C)S(=O)(=O)c1ccccc1[N+](=O)[O-]`, the growth inhibition in assay [1] is -12%; in assay [2] it was -41.5%; in assay [3], 8.45%; in assay [4], -5.6%; in assay [5], 20.2%; in assay [6], -10.2%.

Consider `Cc1ccc(N=NC(=O)NNc2ccc(C)cc2Br)c(Br)c1`, for which the growth inhibition in assay [1] is 19.4%; in assay [2], -8.8%; in assay [3] it was -3.8%; in assay [4], 15.2%; in assay [5] it was -6.5%; in assay [6] it was 14.6%.

`O=S(=O)(Nc1cccc(C2=NCCN2)c1)c1cccc2c(S(=O)(=O)Nc3cccc(C4=NCCN4)c3)cccc12`: the growth inhibition in assay [1] was -9.6%; in assay [2], -25.9%; in assay [3], -30.1%; in assay [4], -19%; in assay [5] it was -12.2%; in assay [6], -22.1%.

Consider `CCCCn1cnc2ccc3nc(-c4ccccc4)c(-c4ccccc4)nc3c2c1=O`, for which the growth inhibition in assay [1] was 43.8%; in assay [2], -15.4%; in assay [3] it was 9.3%; in assay [4], 4.1%; in assay [5], 1.5%; in assay [6] it was 4.65%.

As for `CCn1c(=O)c2c3ccc(OC(C)=O)cc3[nH]c2c2ccc(OC(C)=O)cc21`, the growth inhibition is -17.9% in assay [1]; -30.5% in assay [2]; -10.9% in assay [3]; 9.35% in assay [4]; 4% in assay [5]; -21.6% in assay [6].

For `CN(CCO)CCN1c2ccccc2Sc2ccccc21`, the growth inhibition in assay [1] is -12.7%; in assay [2], -26.3%; in assay [3], -10.2%; in assay [4] it was -13.9%; in assay [5], -5.8%; in assay [6], -0.65%.

For `O=S(=O)(Nc1ccc(C(F)(F)F)cc1)c1ccc(F)cc1`, the growth inhibition is -5.7% in assay [1]; 7.35% in assay [2]; 26% in assay [3]; 15.9% in assay [4]; -0.95% in assay [5]; 28.1% in assay [6].

As for `NC1=Nc2ccccc2Sc2nncn21`, the growth inhibition in assay [1] was -18.2%; in assay [2] it was -43.9%; in assay [3], -10.7%; in assay [4] it was -10.6%; in assay [5], 0.1%; in assay [6], -4.35%.

As for `O=c1c(Cl)c(N2CCCCC2)cnn1-c1ccccc1`, the growth inhibition in assay [1] was 20.8%; in assay [2], 14.2%; in assay [3], 16.6%; in assay [4], 7.6%; in assay [5] it was 14.1%; in assay [6], 19.4%.

Turning to `CCCCC[N+](CCCCC)(CCCCC)CCCCC`, the growth inhibition in assay [1] was -10.8%; in assay [2], -16.4%; in assay [3], -27.4%; in assay [4] it was 8.4%; in assay [5], 14%; in assay [6], -13.5%.

For the compound `N#Cc1ccc(/C=C2\Cc3ccccc3C2=O)cc1`, the growth inhibition in assay [1] is -30.6%; in assay [2] it was -29.7%; in assay [3], -35%; in assay [4] it was 9.5%; in assay [5], -18.8%; in assay [6] it was 3.5%.

Regarding `CCCC1(C(=O)O)NC(=O)NC1=O` (stereo not given), the growth inhibition was -4.7% in assay [1]; -11.3% in assay [2]; -14.7% in assay [3]; -12.6% in assay [4]; -1.1% in assay [5]; -8.1% in assay [6].

As for `C=CCS(=O)CC(NC(=O)c1ccccc1)C(=O)O` (stereo not given), the growth inhibition in assay [1] is -32%; in assay [2] it was -3.75%; in assay [3], 20.6%; in assay [4] it was -15.4%; in assay [5], 4.1%; in assay [6], -13.4%.

With `O=C1c2ccccc2C(=O)N1n1c(Cc2ccccc2)n[nH]c1=O`, the growth inhibition was -16.1% in assay [1]; -28.2% in assay [2]; -41.5% in assay [3]; -10.8% in assay [4]; -16.5% in assay [5]; -16.2% in assay [6].

`CN(C)CC1CCc2ccccc2C1=O` (stereo not given): the growth inhibition in assay [1] was -16.1%; in assay [2] it was -37.2%; in assay [3], -46.8%; in assay [4], -2.05%; in assay [5], -52.1%; in assay [6], -48.1%.

`COc1ccc(CCCNC(=O)Cc2ccccc2CO)cc1OC`: the growth inhibition in assay [1] was 21.6%; in assay [2], -46.6%; in assay [3], -3.4%; in assay [4] it was -0.8%; in assay [5] it was -10.2%; in assay [6], -48.2%.

For `CC(=O)On1c(-c2ccccc2-c2nc3ccccc3n2OC(C)=O)nc2ccccc21`, the growth inhibition in assay [1] is 10%; in assay [2], 14.4%; in assay [3] it was 13.4%; in assay [4], 8.9%; in assay [5] it was -5.05%; in assay [6], 2.75%.

`Cn1cnc2ncnc(NCc3ccc(Cl)c(Cl)c3)c21`: the growth inhibition in assay [1] was -1.45%; in assay [2], 18.9%; in assay [3], -7.35%; in assay [4], -21.2%; in assay [5], 4.6%; in assay [6] it was -25.1%.

Turning to `CCCCCCCC(N)=O`, the growth inhibition in assay [1] is 15.7%; in assay [2] it was -28.1%; in assay [3], 8.4%; in assay [4], 12.4%; in assay [5], -11.6%; in assay [6], -10.3%.

With `CCOC(=O)c1ccc([N+](=O)[O-])cc1`, the growth inhibition in assay [1] was -9.55%; in assay [2], -12%; in assay [3], -17.4%; in assay [4] it was -29.2%; in assay [5], -18.6%; in assay [6], 21.1%.

Regarding `O=C1c2ccccc2-c2c1c1ccccc1c(=O)n2Cc1ccco1`, the growth inhibition in assay [1] was 16.1%; in assay [2] it was -29.2%; in assay [3], -2.8%; in assay [4] it was 8.85%; in assay [5], -11.2%; in assay [6] it was -18.9%.

With `CC(O)C(NC(=O)c1cnc(OCc2ccccc2)nc1N)C(=O)O` (stereo not given), the growth inhibition in assay [1] is 3.65%; in assay [2], -15.7%; in assay [3], -11%; in assay [4], 0.85%; in assay [5], -9.8%; in assay [6], -3.35%.

With `CC(=O)NC(CCCN)C(=O)NCc1ccccc1` (stereo not given), the growth inhibition in assay [1] was 3.45%; in assay [2], -19.2%; in assay [3], -20.3%; in assay [4] it was 17.5%; in assay [5] it was -3.45%; in assay [6] it was -22.6%.

Regarding `CCCCn1c2nc3ccccc3c-2nc2cc(OC)c(OC)cc21`, the growth inhibition was 26.1% in assay [1]; 15.3% in assay [2]; 14.6% in assay [3]; 5.5% in assay [4]; 12.2% in assay [5]; 35.1% in assay [6].

As to `c1ccc(C(Sc2c[nH]c3ccccc23)(c2ccccc2)c2ccccc2)cc1` (tested in a mixture with another compound), the growth inhibition was -20.4% in assay [1]; -11.7% in assay [2]; 9.8% in assay [3]; 1.9% in assay [4]; -38.5% in assay [5]; -25.1% in assay [6].

For `COc1ccc(N2CCN(CC(O)COc3ccc(Cl)cc3)CC2)cc1` (stereo not given), the growth inhibition in assay [1] was 70.8% (active); in assay [2], 18.9%; in assay [3], 75% (active); in assay [4], 14.9%; in assay [5] it was 13.8%; in assay [6], 28.5%.

On to `O=C(COc1ccc(F)cc1)OCCO`, for which the growth inhibition in assay [1] was 13.9%; in assay [2], -20.9%; in assay [3] it was -2.55%; in assay [4], -33.2%; in assay [5] it was -15.3%; in assay [6], -18.9%.

`COC1OC(COCc2ccccc2)C(OCc2ccccc2)C(OC)C1O` (stereo not given): the growth inhibition in assay [1] was -37.6%; in assay [2], -3%; in assay [3], 5.6%; in assay [4], -40.9%; in assay [5], -2.3%; in assay [6], -17.6%.

For the compound `Cn1c(=O)c2c(nc(Cl)n2Cc2ccc([N+](=O)[O-])cc2)n(C)c1=O`, the growth inhibition in assay [1] is -2.35%; in assay [2], 20%; in assay [3] it was -2.55%; in assay [4] it was -39.3%; in assay [5], 20.1%; in assay [6], 1%.

With `COc1cc([C@H]2Oc3cc([C@H]4Oc5cc(O)cc(O)c5C(=O)[C@@H]4O)ccc3O[C@@H]2CO)ccc1O`, the growth inhibition in assay [1] is 3.15%; in assay [2], 0.55%; in assay [3] it was 11.8%; in assay [4], -36.4%; in assay [5], 15.5%; in assay [6], 6.05%.

As to `Cc1ccc2c(c1)C(C(C)C)CCC2(C)C` (stereo not given), the growth inhibition in assay [1] is 5.3%; in assay [2] it was -8.1%; in assay [3], 2.95%; in assay [4], 4.85%; in assay [5], -0.6%; in assay [6], 0.7%.

Regarding `NC(=O)C(O)C(O)CO` (stereo not given), the growth inhibition in assay [1] is -8.8%; in assay [2] it was -9.35%; in assay [3], -15.2%; in assay [4] it was 7.2%; in assay [5], -8.8%; in assay [6] it was -5.25%.

For the compound `COC1OC(COS(=O)(=O)c2ccc(C)cc2)C(N(C)C(C)=O)C1OS(=O)(=O)c1ccc(C)cc1` (stereo not given), the growth inhibition in assay [1] was 8.65%; in assay [2], -8.3%; in assay [3] it was 16.6%; in assay [4], -2.3%; in assay [5] it was 2.3%; in assay [6], 0.65%.

For the compound `O=C1C(=O)C([n+]2cccc3ccccc32)=C([O-])C2=C1C1c3ccccc3C2c2ccccc21`, the growth inhibition is 98.8% (active) in assay [1]; 98.4% (active) in assay [2]; 98.9% (active) in assay [3]; 98.8% (active) in assay [4]; 91% (active) in assay [5]; 98.6% (active) in assay [6].

Take `CC1(C)CCC(C)(C)C1C(=O)NC(O)C(=O)O` (stereo not given): the growth inhibition was -21.4% in assay [1]; 8.8% in assay [2]; -33% in assay [3]; -2.2% in assay [4]; 3.25% in assay [5]; -9.8% in assay [6].

For the compound `COc1ccc(F)cc1N`, the growth inhibition in assay [1] is 2%; in assay [2] it was -17.8%; in assay [3], 5.15%; in assay [4], -7.35%; in assay [5], 11.8%; in assay [6] it was -18.7%.

In the case of `NC(=O)COc1ccccc1`, the growth inhibition in assay [1] is -14.5%; in assay [2], -8.75%; in assay [3], -1.1%; in assay [4], 14.6%; in assay [5], -0.15%; in assay [6], 27.9%.

For `Cc1ncc2c(=O)c3c(oc2n1)c1ccccc1n3Cc1ccccc1`, the growth inhibition in assay [1] is 8.75%; in assay [2], 9.15%; in assay [3] it was 15.2%; in assay [4], 3.1%; in assay [5], 11.7%; in assay [6], -4.1%.

In the case of `CC1(C)C(CBr)=[N+]([O-])C(C)(C)N1O`, the growth inhibition is 4.8% in assay [1]; -0.6% in assay [2]; -15.2% in assay [3]; 13.6% in assay [4]; -12.9% in assay [5]; 21.6% in assay [6].

Source of the values: PubChem BioAssay (NCI).
